# Test results published in PubChem BioAssay (Tox21).
# Records with an inconclusive call do not appear. Entries that show only a call come without a potency. The source made the active and inactive calls. Calls come from the whole dose curve; as a rule, active = well fitted cell-killing curve with a large enough effect in the repeat runs; inconclusive = weak or mixed curves, or effect the other way; inactive = flat fitted curve, though single readings scatter.
# Assay: Human pregnane X receptor (PXR) small molecule agonists, qHTS cell viability counter screen (AID 1346977); note: nearly all actives have a fitted effect of over 50% in size
# Conditions: PXR-Luc HepG2 viability, CellTiter-Fluor, 24 h; series mostly up to 92.4 µM
# Source text: U.S. Tox21 Program National Center for Advancing Translational Sciences [NCATS] NIH Chemical Genomics Center [NCGC] U.S. Environmental Protection Agency [EPA] National Institutes of Environmental Health Sciences [NIEHS] National Toxicology Program [NTP] U.S. Food and Drug Administration [FDA] Tox21 Assay Overview: The human pregnane X receptor (hPXR) regulates the expression of several drug metabolizing enzymes and induction of these proteins is a major mechanism for developing drug resistance in cancer. One such key enzyme catalyzing the drug metabolism is cytochrome P450 3A4 (CYP3A4). Changes in CYP3A4 expression affect drug metabolism, thereby reducing the therapeutic efficacy and altering toxicological response to a drug and which finally causes adverse drug interaction. To screen Tox21 libraries for compounds that activate hPXR-mediated CYP3A4 gene expression, PXR-Luc HepG2 cells were used. Also cytotoxicity of the compounds was tested in parallel by measuring the cell viability using CellTiter-Fluor assay system in the same wells.
# Tox21 Assay Protocol Summary: PXR-Luc HepG2 cells were dispensed at 2,000 per well in 5uL of assay medium containing 5% charcoal-stripped FBS into white solid bottom 1536-well plates (Corning Life Sciences, Corning, NY) using a Multidrop Combi (Thermo Scientific, Waltham, MA) dispenser. The assay plates were incubated at 37 C and 5% CO2 for 5hr, and then 23nL of compounds dissolved in DMSO and positive control were transferred using a Pintool station (Wako, San Diego, CA). The assay plates were incubated at 37C and 5% CO2 for 24hr. For cytotoxicity read, after 23hr incubation at 37C, 1uL CellTiter-Fluor reagent (Promega Corporation, Madison, WI) was added to each well of the assay plates using Flying Reagent Dispenser (FRD, Aurora Discovery, San Diego, CA). After 1hr incubation at 37C and 5% CO2, the fluorescence signal was quantified using a ViewLux plate reader (PerkinElmer, Shelton, CT).
row,SMILES,Potency
1,C=C(C)C1CCC(C)(O)CC1 (stereo not given),inactive
2,CCCN1C[C@H](CSC)C[C@@H]2c3cccc4[nH]cc(c34)C[C@H]21,inactive
3,COP(=O)(OC)OC(c1ccc(Cl)cc1)P(=O)(OC)OC (stereo not given),inactive
4,O=C1c2ccccc2C(=O)c2cc(S(=O)(=O)O)ccc21,inactive
5,Cc1ccc(C=O)cc1C,inactive
6,O=P(O)(O)OP(=O)(O)O,inactive
7,O=C(O)Cc1cn(-c2ccccc2)nc1-c1ccc(Cl)cc1,inactive
8,Brc1ccc(-c2ccccc2)cc1,inactive
9,CC1(CO)CN(c2ccccc2)NC1=O (stereo not given),inactive
10,OCCC(F)(F)C(F)(F)C(F)(F)C(F)(F)C(F)(F)C(F)(F)C(F)(F)C(F)(F)F,inactive
11,O=C(O)c1cc(Cl)cc([N+](=O)[O-])c1Cl,inactive
12,O=C(Nc1ccc(Cl)c(Cl)c1)C1CC1,inactive
13,C=C(C)C(=O)OCCN(CC)CC,inactive
14,Nc1ncnc(Nc2ccccc2)n1,inactive
15,Nc1ccc(S(=O)(=O)Nc2ccc(Cl)nn2)cc1,inactive
16,COc1ccc2c(c1)C(=O)N(CCc1ccc(S(=O)(=O)NC(=O)NC3CCCCC3)cc1)C(=O)C2(C)C,inactive
17,CC1(C)S[C@@H]2[C@H](N=CN3CCCCCC3)C(=O)N2[C@H]1C(=O)O,inactive
18,O=C(CCNNC(=O)c1ccncc1)NCc1ccccc1,inactive
19,COCCc1ccc(OCC2CO2)cc1 (stereo not given),inactive
20,CC(C)C(=O)OCc1cccc(OC(=O)[C@@H]2N3C(=O)[C@@H](NC(=O)Cc4ccccc4)[C@H]3SC2(C)C)c1,inactive

row,SMILES,Potency
1,CC[C@H](C)C(=O)O[C@H]1C[C@H](O)C=C2C=C[C@H](C)[C@H](CC[C@@H](O)C[C@@H](O)CC(=O)O)[C@H]21,inactive
2,CCC(C)(CCC(C)C)C(=O)O (stereo not given),inactive
3,CCNC(=O)C1CC(C)CCC1C(C)C (stereo not given),inactive
4,CCCCN,inactive
5,Nc1cccc(O)c1,inactive
6,O=C(NCCc1c[nH]c2ccccc12)c1cccnc1,inactive
7,CC(CC=O)CCCC(C)(C)O (stereo not given),inactive
8,C=CCCCCCCCCCCCC,inactive
9,c1ccc2nccnc2c1,inactive
10,CC(=O)CCCCn1c(=O)c2c(ncn2C)n(C)c1=O,inactive
11,C[C@@H](Oc1ccc(CNC(=O)c2cccnc2Oc2ccc3c(c2)OCO3)c(F)c1)C(=O)O,inactive
12,CCCCNC1CC(C)(C)NC(C)(C)C1,inactive
13,CCC(CC)CO,inactive
14,COc1cc(N)ccc1C,inactive
15,OCCN(CCO)c1cccc(Cl)c1,inactive
16,CC(C)=O,inactive
17,Oc1ccccc1-c1nnco1,inactive
18,CC(N)C(=O)OC(C)(C)Cc1ccc(Cl)cc1 (stereo not given),inactive
19,On1nnc2ccccc21,inactive
20,CCCCCCCCOS(=O)(=O)O,inactive
